# Experimental data taken from ChEMBL document CHEMBL3988442, “University of Dundee, Small-Polar-MMV Screening Library” (2021).
# About 13,000 (27%) of roughly 48,000 compounds showed an effect of 50% or more. The list shows a part of the results.
# System: Wolbachia pipientis
# Experiment: Anti-Wolbachia Cell-Based Screen
# Type: functional
# Parameters: scale not given: in the data most compounds retested in dose-response had high values
# Details: 5 µM
row,Compound,Percent Effect
1,CCCN1CCCN(CCCOc2cccc(C#N)c2)CC1,7.264%
2,Cc1ccc(CN2CC[C@H](c3nc4cccc(C(N)=O)c4[nH]3)C2)cc1,-7.444%
3,O=C(Nc1cc(C(F)(F)F)c[nH]c1=O)C1CCCO1 (stereo unspecified),93.32%
4,COc1ccc(F)cc1CSCC(=O)N(C)C1CC1,-12.98%
5,Cc1ccc(CN2CCCC3(CCCC(=O)N3C)C2)s1.O=C(O)C(F)(F)F (stereo unspecified),5.855%
6,O=C(CNC(=O)C1CCCC1)NCc1cnn(-c2ccc(F)cc2F)c1,-3.155%
7,O=C(c1cccc(S(=O)(=O)NCCCc2ncc[nH]2)c1)N1CCOCC1,-4.417%
8,CC(C1CCN(Cc2cnn(C)c2C2CC2)CC1)N1CCN(C)CC1 (stereo unspecified),-5.459%
9,CC1CCN(c2ncc3c(n2)CN(c2ccccc2)C3=O)CC1,-3.671%
10,COc1cc(NCC(=O)NC(C)(C#N)C(C)C)cc(OC)c1OC (stereo unspecified),-11.73%
11,CN1CCN(CCNC(=O)C(OC2CCCC2)c2ccccc2)CC1 (stereo unspecified),-1.077%
12,CC(C)c1nn(C)c(N(C)C)c1CNCc1ccccc1CN(C)C,-8.36%
13,CC(C)CN1CCCC1c1ccc(C(=O)Nc2ccc3[nH]nnc3c2)s1 (stereo unspecified),0.6901%
14,Fc1ccc(-c2cnc(CNC3CCc4ncnn4C3)o2)cc1 (stereo unspecified),7.148%
15,Cc1cc(C(=O)OCC2CCCN2C(N)=O)c(C)o1 (stereo unspecified),-25.43%
16,c1cnc(N2CCC(c3csc(Nc4cnccn4)n3)CC2)nc1,101.3%
17,Cn1ccc2cc(CC3COCCN(C(=O)c4ccccn4)C3)ccc21 (stereo unspecified),118.8%
18,Cc1ccccc1-n1cc(CN(C)C[C@@H]2CCCN3CCCC[C@H]23)cn1,9.143%
19,CCNC(=O)[C@@H]1C[C@H](N)CN1C(=O)CCc1ccc(C)c(C)c1,-20.38%
20,CCNc1ncc(C(=O)N2CCOC(CCCC(C)C)C2)cn1 (stereo unspecified),18.06%
21,Cn1cnc(S(=O)(=O)NCCCN2CCCC2)c1Cl,98.8%
22,CN(Cc1cncnc1)[C@H]1CN(C(=O)c2ccc[nH]2)[C@@H]2CCCO[C@@H]21,103.1%

row,Compound,Percent Effect
1,CCN1Cc2nccn2CC(COCc2csc(C)n2)C1.O=C(O)C(F)(F)F.O=C(O)C(F)(F)F (stereo unspecified),99.32%
2,c1cnc(N2CC3(CCN(C4CCOC4)CC3)c3ccccc32)nc1 (stereo unspecified),13%
3,CS(=O)(=O)N1CCC[C@H]1c1ncnn1-c1ccc2c(c1)OCO2,23.33%
4,CN(C)C(=O)NC1COC2(CCN(Cc3ccc(N(C)C)cc3)CC2)C1 (stereo unspecified),6.702%
5,CC(O)CN(C)C(=O)Nc1ccn(-c2cccc(C(F)(F)F)c2)n1 (stereo unspecified),-1.587%
6,CCc1nc(CN(C)c2nccc(N3CCCC(O)C3)n2)no1 (stereo unspecified),114.5%
7,CCOCCCOC(=O)c1ccc2c(c1)[nH]c(=O)n2C,-4.386%
8,O=C1CC(NCc2ccncc2)CN1Cc1cccc(F)c1 (stereo unspecified),-21.37%
9,Cc1ccc(C(=O)N2CCCC(Nc3ccc(F)cc3)C2)cc1 (stereo unspecified),-37.46%
10,CN(C)CCN(C)C(=O)c1cnc2c(c1)nc(-c1ccccc1Cl)n2C,-6.044%
11,COc1ccccc1Oc1ncccc1CNC(=O)C(O)C(F)(F)F (stereo unspecified),-1.797%
12,CC(CC(=O)N1CCC(c2nnc3n2CCC3)CC1)n1cccc1 (stereo unspecified),-3.041%
13,Cc1oncc1C(=O)N1CCC2(C1)CN(c1cccnc1)C(=O)CN2C (stereo unspecified),-7.65%
14,Cc1nc(C2CCCN(C(=O)C3=NN(C(C)C)C(=O)CC3)C2)no1 (stereo unspecified),-5.623%
15,O=C(NC1CC1)[C@H]1C[C@H]2OCC[C@H]2N(Cc2cccc3ccccc23)C1.O=C(O)C(F)(F)F,-4.229%
16,Cc1cc(CN2CCN(C(=O)NC(C)c3cccnc3)CC2)on1 (stereo unspecified),-9.533%
17,CCNC(=O)[C@@H]1C[C@@H](N)CN1C(=O)Cc1cc(C)ccc1C,-80.39%
18,CN1CCN(C(=O)[C@@H]2CN(C)C[C@]23COc2ccc(F)cc2C3=O)CC1,67.23%
19,O=C(Cn1cccn1)N1CCC(Oc2ccc(C(F)(F)F)cn2)CC1,107%
20,COc1ccc(-c2ccccc2CN)c(OC)c1,-11.71%
21,O=C(O)C(F)(F)F.O=C1CC(c2ccncc2)C2(CCN(C(=O)c3cccc(F)c3)CC2)N1 (stereo unspecified),8.556%
22,COC(=O)CSc1nnc2[nH]c(=O)c3c(n12)CCCC3,-5.705%

row,Compound,Percent Effect
1,CN1CC2(CCN(Cc3ncc[nH]3)CC2)CC1=O,-5.481%
2,O=C(O)C(F)(F)F.c1cnc(N2CCO[C@H]3[C@H](OCCN4CCCC4)CC[C@@H]32)nc1,-8.905%
3,Cc1cccc(NC2CCN(C(=O)Nc3cc(F)cc(F)c3)CC2)n1,-9.024%
4,CCn1c(C)nnc1SCCNc1nc(C)ncc1S(C)(=O)=O,-10.91%
5,CN1CC(=O)N(c2cccc(F)c2)CC12CCN(Cc1nccs1)C2.O=C(O)C(F)(F)F.O=C(O)C(F)(F)F (stereo unspecified),-3.054%
6,CCc1ccc(CN2CCC3(CC2)C(=O)N(C)CCN3CC)cc1,-23.08%
7,CCOC(=O)C1CCN(C(=O)c2cc(Br)ccc2-n2cnnn2)CC1,129.1%
8,O=C(NCc1ccc2[nH]c(=O)[nH]c2c1)c1ccc(CN2CCCC2)o1,-9.598%
9,CC(C)Nc1cc(N2CCC(n3cc(C4CC4)nn3)CC2)ncn1,77.15%
10,Cc1c(-c2ccncc2)n[nH]c1NC(=O)CCOC(C)C,-12.27%
11,CC(=O)c1ccc(N2CCN(C(=O)c3cnn4c3OCCC4)CC2)cc1,108.1%
12,O=S(=O)(Cc1ccc(F)c(Cl)c1)NC(CO)c1ccco1 (stereo unspecified),-13.92%
13,CC(C)C(=O)N1CCC(C)(c2cc(O)[nH]n2)CC1,136.2%
14,COCCOCCNC(=O)N1CCN(c2ccccc2C#N)CC1,9.744%
15,CNc1cc(C)nc(C2CN(Cc3cc[nH]n3)CCO2)c1 (stereo unspecified),-11.69%
16,CCc1ccc(C(=O)O)cc1S(=O)(=O)N(C)c1cccc(C#N)c1,-20.44%
17,O=C(CN1C=Nc2ccccc2S1(=O)=O)NCCc1cccs1,3.571%
18,Cc1nonc1OCCNc1ncnc2sc3c(c12)CCNC3,-7.187%
19,CN(C)c1ccc(CCNC(=O)NCc2ccc(N(C)C)nc2)cc1,5.041%
20,CCOCCS(=O)(=O)N(CC)Cc1ccc(Cl)s1,-4.367%
21,O=C(O)C(F)(F)F.O=S(=O)(C1CC1)N1CC[C@@H](OCC2CC2)[C@@H]1Cc1ccncc1,-7.9%
22,CC(C)S(=O)(=O)NCC1CCCN(C(=O)c2ccc(F)cc2)C1 (stereo unspecified),-11.51%

row,Compound,Percent Effect
1,Cc1ncc(CN(C)CC(O)c2cccc(C(F)(F)F)c2)s1 (stereo unspecified),2.292%
2,COc1ncccc1C(=O)N1CC(c2nc(-c3ccco3)no2)C1,8.085%
3,Cc1cnc(C(=O)N2C[C@H]3CCCC(OCc4cccnc4)[C@H]3C2)cn1 (stereo partly specified),-8.577%
4,CC(C)(C)OC(=O)NC1(c2noc(-c3ccoc3)n2)CCC1,-12.02%
5,CC(C(=O)NCC(C)(C)c1ccc2c(c1)OCO2)n1ccnc1 (stereo unspecified),97.89%
6,CN1CCN(c2nc(O)cc(Cc3ccccc3F)n2)CC1,156.6%
7,Cc1noc(C(C)C)c1C(=O)NCCCN1CCCCCC1=O,122%
8,Cc1cc(Cl)ccc1-n1ncc(C(=O)N(C)CCc2ccccn2)c1N,185.4%
9,CCc1ccccc1OCC(=O)Nc1ccnc(OCCN(C)C)c1,4.07%
10,Cc1c(C(=O)N2CCC2(C)C)nnn1-c1cccc2cccnc12,0.9445%
11,CN1CCOC(CNCc2nc(-c3ccco3)no2)C1 (stereo unspecified),-7.293%
12,CCOC(=O)c1ccc(CNC(=O)c2ccon2)o1,45.33%
13,CN(C)CCn1c2c(ccc1=O)CCN(Cc1cnn(C)c1)CC2.O=C(O)C(F)(F)F.O=C(O)C(F)(F)F,120.7%
14,CCn1cnnc1CNC(=O)N1CCN(c2ccccc2OC)CC1,95.25%
15,Cc1noc(CCCC(=O)N2CSCC2C(=O)NCC2CC2)n1 (stereo unspecified),8.382%
16,COc1ccc2c(c1)CN(CC1CC1)C(=O)CCN2CC(C)(C)O,98.75%
17,Cc1ccccc1SC1CCN(C(=O)C2CNC(=O)N2)CC1 (stereo unspecified),2.436%
18,O=C(NC[C@H]1OC[C@@H](NC2CCC(F)(F)CC2)[C@@H]1O)N1CCOCC1,-13.75%
19,Cn1ccnc1-c1ccc(NCC2COCCO2)nn1 (stereo unspecified),-2.389%
20,CSCCC(=O)N1CCCN(Cc2cnn(C(C)C)c2)CC1,82.47%
21,Cc1ncc(C(=O)N2CCC(N3C[C@@H](C)O[C@@H](C)C3)CC2)c(=O)[nH]1,-16.5%
22,Cc1ncc(CN2CCCC2c2ccc(C(=O)NCc3ccoc3)s2)s1 (stereo unspecified),9.292%

row,Compound,Percent Effect
1,CCc1nnc2n1CCN(C(=O)c1cc3c(F)cccc3[nH]1)C2,92%
2,CC(C)Cc1noc(CN2CCN(CCOc3ccc(Cl)cc3)CC2)n1,-9.815%
3,N#Cc1cccc(S(=O)(=O)NC(=O)COc2ccc3c(c2)CCC3)c1,-8.201%
4,Cn1cnnc1C1CCCN(C(=O)NCCc2ccccc2F)C1 (stereo unspecified),-7.484%
5,O=C1CC(C(=O)Nc2nnc(-c3cccs3)[nH]2)c2ccccc2N1 (stereo unspecified),-3.979%
6,COC(=O)C1CCN(C(=O)NCC(C)Cc2cccs2)CC1 (stereo unspecified),-16.38%
7,O=C(O)C(F)(F)F.OCCN1CCC(F)(F)C2(CCN(c3cnccn3)C2)C1 (stereo unspecified),101.7%
8,CC(NS(C)(=O)=O)C(=O)N(C)Cc1csc(-c2cccs2)n1 (stereo unspecified),-6.188%
9,CN(Cc1ccco1)C(=O)[C@H]1CSCN1C(=O)OC(C)(C)C,12.78%
10,Fc1ccc(OCCCNC2=NCCN2)cc1.I,63.04%
11,Cc1cc(N2CCC(N(C)C(=O)c3ccccc3)CC2)nc(C)n1,-0.5132%
12,CCN(CC)C1CCN(C(=O)Nc2cc(F)c(OC)c(F)c2)C1 (stereo unspecified),-0.1207%
13,CC(C)c1nnc2n1CCN(C(=O)c1cccc(OCC(N)=O)c1)C2,-10.94%
14,Cc1ccc(O)c(CN(Cc2ccccc2)Cc2nccs2)n1,11.33%
15,CC(C)(C)c1coc([C@@H]2COCCN2Cc2c[nH]cn2)n1,-1.373%
16,CCCc1nc(C)cc(NCCc2nnc(N)s2)n1,113%
17,COCc1nc(CNC2CCN(C(C)C)CC2)no1,-1.626%
18,O=C(C1CN(Cc2ccsc2)Cc2ccnn2C1)N1CCCC1.O=C(O)C(F)(F)F.O=C(O)C(F)(F)F (stereo unspecified),5.087%
